Screening results deposited in PubChem BioAssay by National Center for Advancing Translational Sciences (NCATS).
IMPase Li cell = IMPase inhibition in cells with lithium potentiation; Potency, µM (top dose mostly 59.4 µM), for inactives: at the highest dose activity, negative = IMPase inhibition, usual class: inhibitors; CHO-M1 cells, IP1 TR-FRET (IP-One), carbachol + lithium; 210,000 tested, 0.35% active;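 also: IP1 builds up when IMPase is blocked and the TR-FRET signal falls; potency is read from the fitted curve at half-maximal effect; plate controls were basal vehicle for no effect and high inhibitor control for full effect; nearly all actives have a fitted effect of over 50% in size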
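CHO-M1, 2000 cells/well, 16–30 h culture; cpd + low Li+, 30 min 37C; lysis with d2-IP1/Eu-anti-IP1 Ab, 10 min RT; TR-FRET 665/620 ratio and 620 channel; AC50 via Hill.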
IMPase cell inh = membrane-permeable compound that blocks inositol monophosphatase; CHO-M1 cells, IP1 accumulation, HTRF TR-FRET ratio; inhibition (IP1 accumulation), % at 46.1 µM; 120,000 tested, under 10 active; AID 901; active = well fitted curve in the direction sought with a large enough effect in the signal ratio, not every such curve was filed as active; inconclusive = small, poorly fitted or top-dose-only effect, or a change in a side signal; inactive = no such curve, though single readings can be large or run the other way; the % refers to the signal ratio;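 also: cells stimulated with carbachol in lithium chloride buffer; plate controls were DMSO basal wells for no effect and reference inhibitor wells for full effect; higher means more IMPase inhibition seen as more IP1 and lower FRET ratio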
Target sequence (P97697 whole entry, looked up): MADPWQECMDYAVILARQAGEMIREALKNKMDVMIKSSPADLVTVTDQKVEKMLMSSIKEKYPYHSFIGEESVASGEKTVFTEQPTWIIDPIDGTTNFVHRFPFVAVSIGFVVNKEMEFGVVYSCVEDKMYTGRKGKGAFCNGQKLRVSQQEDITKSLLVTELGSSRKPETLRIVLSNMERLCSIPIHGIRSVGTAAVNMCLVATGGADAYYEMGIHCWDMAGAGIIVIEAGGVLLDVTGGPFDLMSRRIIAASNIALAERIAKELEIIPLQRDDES
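Cellular IMPase inhibition is scored as a rise in cytosolic IP1, detected by competitive TR-FRET between d2-labelled IP1 and a europium anti-IP1 antibody. M1-expressing CHO cells were stimulated with carbachol for 30 min at 37C, with lithium (50 mM LiCl) present in the buffer.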
15-hLO-2 inh = inhibitors of human 15-lipoxygenase 2 (ALOX15B). O15296. purified 15hLO-2, xylenol orange hydroperoxide absorbance. Potency, µM (doses to about 57.1 µM), for inactives: at the highest dose activity change, negative = inhibition, actives largely listed as inhibitors. 110,000 tested, 0.56% active. AID 881; also: potency is read from the fitted curve at half-maximal effect; nearly all actives have a fitted effect of over 60% in size
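Purified human 15hLO-2 (50 nM final) preincubated with compounds 15 min at room temperature in 25 mM Hepes pH 7.5, 0.01% Triton X-100, then 45 uM arachidonic acid added for 90 min; hydroperoxide detected via ferrous/xylenol orange, 573/405 nm absorbance ratio.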
PNC assembly inh = inhibitors of perinucleolar compartment assembly | AID 2417 | 140,000 tested, 3.1% active | PC3M PTB-GFP, PNC prevalence imaging, 16 h; hits give low values | activity change (PNC), negative = inhibition, % at 10 µM;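 active = readout at or below -70, meaning at least 70% loss of cells showing the perinucleolar compartment, a nuclear body marking cancer cells; inconclusive = readout between -30 and a set limit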;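 also: plate controls were DMSO wells for no effect and camptothecin positive control wells for full effect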
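Compounds are pinned in duplicate onto adhered PC3M cells stably expressing GFP-tagged PTB and incubated 16 h at 37 C. Cells are then fixed, nuclei stained with Hoechst, and PNC-positive cells counted.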
ALOX12 inhib = blocks human 12-lipoxygenase activity | P18054 | purified 12-hLO, xylenol orange hydroperoxide absorbance | Potency, µM (series often up to 57.1 µM), for the others: top-dose activity change, negative = inhibition, most hits filed as inhibitors | 150,000 tested, 0.12% active | AID 1452; also: potency is read from the fitted curve at half-maximal effect; nearly all actives have a fitted effect of over 55% in size
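Hydroperoxide formation by human 12-lipoxygenase from 40 uM arachidonic acid was followed colorimetrically via ferric-xylenol orange complex, using the 573/405 nm absorbance ratio. Enzyme concentration was 150 nM, with 30 min reaction at room temperature.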
Numbers without * were called inactive; ? = inconclusive; · = no result shown; [ ] = remark or other dose. Only a selection was taken, and hits are over-represented in it overall. Unless noted, calls follow the shape of the dose curve; as a rule, active = well fitted curve in the direction sought with a large enough effect; inconclusive = small, poorly fitted or top-dose-only effect, or another doubt; inactive = no such curve, though single readings can be large; an effect the other way counts as inactive or inconclusive. Unless noted, % is scaled to controls: 0 for no effect and ±100 for the full control effect.

SMILES	IMPase Li cell	IMPase cell inh	15-hLO-2 inh	PNC assembly inh	ALOX12 inhib
Cc1ccc2nc(SCC(=O)NCc3cccs3)c(C#N)cc2c1	13µM*	?	-6%	-25	6%
N#Cc1cc(S(=O)(=O)c2ccccc2)c(N)[nH]c1=O	14%[38.3 µM]	-14[1.84 µM]	-24%[11.4 µM]	-113*	7%
NC1=Nc2cccc3cccc1c23	-3%	·	·	·	·
CCOC(=O)c1cc2c(nc1NC(=S)Nc1ccccc1)CC(C)(C)OC2	4%	-6	·	-82*	-4%
Cc1ccc(-c2nc3ncccc3o2)cc1NC(=O)CC(C)C	-10%	·	·	53	23%
O=c1c2cnn(-c3ccc(F)cc3)c2ncn1Cc1ccccc1	-3%	1	·	264	8%
COc1ccc(NCc2nnc(SCC(=O)NCc3ccccc3)n2-c2ccccc2OC)cc1	21%	12	·	-106*	-11%
C=CCOC(=O)C1(C(NC(=O)OC)c2ccccc2)C(=O)Cc2ccccc21 (stereo not given)	17%	·	·	·	·
O=C(Nc1nnc(CCS(=O)(=O)c2ccc3ccccc3c2)s1)c1cccs1	11µM*	·	·	21	-4%
COc1ccccc1OC(=O)c1ccc2nsnc2c1	13%[38.3 µM]	-11	3%	-81*	1%
CC(C)CN1CCCC2(CCN(C(=O)c3cccc(F)c3)CC2)C1	-1%	·	-3%	·	1%
Cn1c(-c2ccc(C=O)s2)nc2c3ccccc3c3ccccc3c21	13µM*	-8	-2%	24	-6%
O=c1c(-c2ccc(F)cc2)nc2cncnc2n1Cc1ccc(F)cc1	-6%	·	10%	·	·
CCNc1ncc2nc(-c3cc(F)cc(F)c3)c(=O)n(CCc3ccccc3)c2n1	-17%	·	-7%	·	·
Cc1cccc(C)c1NC(=O)COC(=O)C1Cc2ccccc2CN1C(=O)c1ccccc1 (stereo not given)	10%	·	·	?	-5%
Cc1ccc(C(=O)c2ccccc2C(=O)O)cc1C	1%	·	·	·	·
COc1ccc(-c2cc(C(F)(F)F)nc(SCC(=O)Nc3ccc(C(C)=O)cc3)n2)cc1	·	3	·	·	·
CN(C(=O)COc1ccccc1C(=O)NCCc1ccccc1)c1ccccc1	4%	·	·	-100*	-2%
COc1ccc(C(=O)Nc2nc3c(s2)CCCC3)cc1S(=O)(=O)N1CCCc2ccccc21	4%	·	·	-123*	-7%
Cc1nc(N2C(=O)C(=O)/C(=C(/O)c3ccccc3)C2c2ccco2)sc1C (stereo not given)	-11%[38.3 µM]	-7	-23%	16	9%
COc1cc(NS(=O)(=O)c2ccc(NC(=O)c3cccc(F)c3)cc2)nc(OC)n1	·	-2	·	·	·
CCN(C(=O)Cn1cnc2c1c(=O)n(C)c(=O)n2C)c1ccccc1C	·	-1	·	·	·
Cc1ccc(S(=O)(=O)n2ccc(-c3ccc(OCc4c(F)cccc4Cl)cc3)n2)cc1	8%	-15	·	-100*	-4%
Cn1cnc2c(ncn2[C@@H]2O[C@H](CO)[C@@H](O)[C@H]2O)c1=N	9%	·	·	·	·
O=C(c1ccc(Cl)cc1)c1cc([N+](=O)[O-])ccc1N1CCOCC1	20%	·	·	·	·
SMILES	IMPase Li cell	IMPase cell inh	15-hLO-2 inh	PNC assembly inh	ALOX12 inhib
Cc1c2ccccc2c(CSC(=N)N)c2ccccc12	1%	·	0%[11.4 µM]	·	1%[11.4 µM]
CC(C)Cc1nc2sc3c(=O)[nH]cnc3c2c2c1CCC2	10µM*	·	·	?	0%
Fc1ccc(CNCc2ccccc2C(F)(F)F)cc1	-3%	·	·	-114*	1%
COc1ccc(C2C(C(C)=O)=C(Nc3ccccc3)CC(C)(O)C2C(C)=O)cc1OC (stereo not given)	16%	5	·	-119*	2%
O=C(CSc1nc(-c2ccccc2)nc2ccccc12)Nc1nccs1	25µM*	?	-2%	39	7%
C=CCn1c(NC(=O)c2ccco2)c(S(=O)(=O)c2ccccc2)c2nc3ccccc3nc21	-30%[38.3 µM]	-24	-13%	?	-6%
